According to PubChem BioAssay AID1159580 (chemical genetic matrix, 2015):
Values joined by “and” are separate entries in the source; they are usually repeats but may differ in a detail not shown here. Equal entries are not always repeated. Among all 5,500 compounds or so, about 2,000 (36%) were called active. About 18% were inconclusive and are not listed. Cut-off read from the data, not from the text of the source: active = normalized growth mostly below about 0.91 (no sharp cut-off); inconclusive = no clear call, values can overlap the other calls; inactive = mostly above about 0.92. The list shows a part of the results.

Experiment: chemical genetic growth profiling, strain panel (AID 1159580);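 note: tested at 20 µM; growth read once vehicle control cultures reached saturation at 30 °C; 1 = growth at the plate median or of vehicle wells; lower values mean less growth of the strain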
Conditions: S. cerevisiae deletion strains, growth OD
[1] = locus YAL040C, strain CLN3, stronger effect = lower value
[2] = locus YCL061C, strain MRC1 (second series), stronger effect = lower value
[3] = locus YDR150W, strain NUM1, stronger effect = lower value
[4] = locus YDR363W, strain ESC2, stronger effect = lower value
[5] = locus YER002W, strain NOP16, stronger effect = lower value
[6] = locus YGR078C, strain PAC10, stronger effect = lower value
[7] = locus YMR307W, strain GAS1, stronger effect = lower value
[8] = locus YNL175C, strain NOP13, stronger effect = lower value
[9] = locus YNL197C, strain WHI3, stronger effect = lower value
[10] = locus YNL224C, strain SQS1, stronger effect = lower value
[11] = locus YNL322C, strain KRE1, stronger effect = lower value
[12] = locus YOR083W, strain WHI5 (second series), stronger effect = lower value
[13] = locus YAL013W, strain DEP1, stronger effect = lower value
[14] = locus YBR229C, strain ROT2, stronger effect = lower value
[15] = locus YDL101C, strain DUN1, stronger effect = lower value
[16] = locus YDL134C, strain PPH21, stronger effect = lower value
[17] = locus YEL061C, strain CIN8, stronger effect = lower value
[18] = locus YHR030C, strain SLT2, stronger effect = lower value
[19] = locus YJR043C, strain POL32, stronger effect = lower value
[20] = locus YJR075W, strain HOC1, stronger effect = lower value
[21] = locus YKL190W, strain CNB1, stronger effect = lower value
[22] = locus YLR039C, strain RIC1, stronger effect = lower value
[23] = locus YLR262C, strain YPT6, stronger effect = lower value
[24] = locus YMR263W, strain SAP30, stronger effect = lower value
[25] = locus YNL153C, strain GIM3, stronger effect = lower value

Measured: normalized growth

CCC1(O)CC2CN(CCc3c([nH]c4ccccc34)[C@@](C(=O)OC)(c3cc4c(cc3OC)N(C=O)C3[C@]45CCN4CC=C[C@@](CC)([C@@H](OC(C)=O)[C@]3(O)C(=O)OC)[C@H]45)C2)C1 (some centres not stated)
inactive: [1] 0.979 | [2] 0.991 | [3] 0.999 | [4] 0.986 | [5] 1 | [6] 0.999 | locus YGR229C, strain SMI1, stronger effect = lower value 0.983 | [7] 0.99 | [8] 1.01 | [9] 0.983 | [10] 1 | [11] 0.957 | [12] 0.99

NC(CSCSCC(N)C(=O)O)C(=O)O (configuration not stated)
inactive: [13] 1.01 | locus YBR021W, strain FUR4, stronger effect = lower value 1.01 | [14] 0.998 | locus YCL029C, strain bik1, stronger effect = lower value 0.989 | locus YDL035C, strain GPR1, stronger effect = lower value 1.02 | locus YDL074C, strain BRE1, stronger effect = lower value 1.05 | [15] 1 | [16] 0.988 | locus YDL185W, strain tfp1, stronger effect = lower value 1.01 | locus YDL192W, strain arf1, stronger effect = lower value 0.977 | locus YDR101C, strain arx1, stronger effect = lower value 0.999 | locus YDR162C, strain NBP2, stronger effect = lower value 1.02 | locus YDR318W, strain mcm21, stronger effect = lower value 0.981 | locus YDR388W, stronger effect = lower value 0.986 | locus YDR502C, strain sam2, stronger effect = lower value 1 | [17] 1.02 | locus YER110C, stronger effect = lower value 0.987 | locus YER155C, strain BEM2, stronger effect = lower value 1.01 | locus YER167W, strain BCK2, stronger effect = lower value 1 | locus YGL078C, strain dbp3, stronger effect = lower value 1.01 | locus YGL086W, strain mad1, stronger effect = lower value 1 | locus YGL248W, strain PDE1, stronger effect = lower value 0.997 | locus YGR135W, strain pre9, stronger effect = lower value 0.99 | locus YGR252W, strain gcn5, stronger effect = lower value 1.11 | [18] 1.01 and 1.04 | locus YHR079C, strain IRE1 (second series), stronger effect = lower value 0.987 | locus YHR079C, strain IRE1, stronger effect = lower value 1.04 | locus YHR094C, strain hxt1, stronger effect = lower value 0.985 | locus YHR129C, strain ARP1, stronger effect = lower value 0.995 | locus YHR200W, strain rpn10, stronger effect = lower value 0.997 | locus YIL066C, strain RNR3, stronger effect = lower value 1.01 | locus YIL073C, strain SPO22, stronger effect = lower value 1.06 | locus YIL125W, strain kgd1, stronger effect = lower value 1.01 | locus YIR030C, strain dcg1, stronger effect = lower value 0.999 | locus YJL095W, strain BCK1, stronger effect = lower value 1.01 and 1.02 | locus YJL134W, strain LCB3, stronger effect = lower value 1.01 | locus YJL168C, strain set2, stronger effect = lower value 0.982 | locus YJL187C, strain SWE1 (second series), stronger effect = lower value 1.01 | [19] 1.01 | locus YJR066W, strain TOR1, stronger effect = lower value 0.979 | [20] 1.01 | locus YKL009W, strain mrt4, stronger effect = lower value 1.01 | locus YKL068W, stronger effect = lower value 1 | locus YKL085W, strain MDH1 (second series), stronger effect = lower value 0.998 | locus YKL085W, strain MDH1, stronger effect = lower value 0.998 | [21] 1.01 | locus YKR001C, strain vps1, stronger effect = lower value 1.02 | [22] 1.1 | locus YLR058C, strain SHM2, stronger effect = lower value 1 | locus YLR102C, strain apc9, stronger effect = lower value 0.979 | locus YLR113W, strain HOG1, stronger effect = lower value 1.04 | [23] 1.12 | locus YLR268W, strain sec22, stronger effect = lower value 1.02 | locus YLR330W, strain CHS5, stronger effect = lower value 1.01 | locus YLR342W, strain FKS1 (second series), stronger effect = lower value 1.02 | locus YLR371W, strain rom2, stronger effect = lower value 0.977 | locus YLR418C, strain cdc73, stronger effect = lower value 1.01 | locus YML016C, strain PPZ1, stronger effect = lower value 1 | locus YML032C, strain rad52, stronger effect = lower value 0.992 | locus YML124C, strain tub3, stronger effect = lower value 0.99 | locus YMR078C, strain ctf18, stronger effect = lower value 0.988 | locus YMR223W, strain ubp8, stronger effect = lower value 0.994 | [24] 1.01 | [7] 1.02 | locus YNL067W, strain RPL9B, stronger effect = lower value 1 | [25] 1 | locus YNL183C, strain NPR1, stronger effect = lower value 0.983 | locus YNL233W, strain BNI4, stronger effect = lower value 1.02 | locus YNL250W, strain rad50, stronger effect = lower value 1.02 | locus YNL271C, strain bni1, stronger effect = lower value 1.01 | locus YNL298W, strain CLA4, stronger effect = lower value 1 | locus YNL307C, strain MCK1, stronger effect = lower value 0.987 | locus YNR052C, strain pop2, stronger effect = lower value 0.999 | locus YOL012C, strain htz1 0.928 | locus YOL147C, strain pex11, stronger effect = lower value 0.991 | locus YOR061W, strain CKA2, stronger effect = lower value 1.01 | locus YOR069W, strain VPS5, stronger effect = lower value 1.01 | locus YOR136W, strain idh2, stronger effect = lower value 0.996 | locus YOR144C, strain elg1, stronger effect = lower value 0.984 | locus YOR184W, strain ser1, stronger effect = lower value 0.995 | locus YOR231W, strain MKK1, stronger effect = lower value 1.04 | locus YOR316C, strain cot1, stronger effect = lower value 0.98 | locus YPL256C, strain CLN2, stronger effect = lower value 1.02 | locus YPR119W, strain clb2, stronger effect = lower value 0.987 | locus YPR141C, strain kar3, stronger effect = lower value 0.997 | locus YPR163C, strain tif3, stronger effect = lower value 0.999 | locus YPR167C, strain met16, stronger effect = lower value 0.988 | strain wtn01, stronger effect = lower value 1.04

FC(F)(F)c1cc(CO[C@H]2CCCN[C@H]2c2ccccc2)cc(C(F)(F)F)c1
inactive: [13] 0.988 | [1] 0.998 | [2] 0.975 | [4] 0.96 | [5] 1.04 | [24] 0.999 | [7] 0.964 | locus YNL128W, strain TEP1, stronger effect = lower value 1.05 | [25] 0.823 | [8] 1.04 | [9] 1.07 | [10] 1.03 | [12] 0.913

Cn1c2c(c3c1CCCC3)CCCC2
inactive: [13] 0.995 | [14] 1.03 | locus YCL061C, strain MRC1, stronger effect = lower value 1.01 | [15] 0.974 | [16] 1.02 | [3] 1.02 | [17] 0.988 | [6] 1.01 | [18] 1.01 | locus YHR087W, strain rtc3, stronger effect = lower value 0.992 | [19] 1.02 | [20] 1.02 | [21] 1.02 | [22] 0.925 | locus YLR058C, strain SHM2 (second series), stronger effect = lower value 1.02 | locus YLR085C, strain ARP6, stronger effect = lower value 1 | [23] 0.974 | locus YML094W, strain GIM5, stronger effect = lower value 0.972 | locus YMR219W, strain ESC1, stronger effect = lower value 1.02 | [24] 1 | locus YNL298W, strain CLA4 (second series), stronger effect = lower value 1.02 | [11] 1.01 | locus YNR030W, strain Alg12, stronger effect = lower value 1.03 | locus YOL006C, strain TOP1, stronger effect = lower value 1 | locus YPL055C, strain LGE1, stronger effect = lower value 1.08 | locus YPL241C, strain CIN2, stronger effect = lower value 1.01 | locus YPR135W, strain CTF4, stronger effect = lower value 1.06
active: [25] 0.873
